Source: PubChem BioAssay (several laboratories)
AI-2 QS modul: modulates the Vibrio harveyi AI-2 quorum sensing system. Vibrio harveyi JMH597 AI-2 luminescence/OD600 ratio, 9 h; active compounds read low; strain lacks LuxN and CqsS sensors; 0 = neutral-control median. activity change, % at 7.5 µM. actives 0.4% (n = 300,000); in the data active means activity change below about -75%, passing the limit was not always enough;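 further: luminescence divided by OD600 gain over 9 h not by final OD600 alone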
PREPL inhibitor: human PREPL enzyme inhibition; Q4J6C6; recombinant PREPL, fluorescence polarization activity-based probe; inhibition, % at 5.96 µM; actives 0.68% (n = 320,000); in the data active means inhibition above about 43%;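 further: 0% = enzyme with DMSO and 100% = wells lacking enzyme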
ALR inh: blocks human ALR sulfhydryl oxidase activity; P55789; purified ALR, DTT oxidation, H2O2 HRP-luminol luminescence; inhibition, % (no concentration beside the values); actives 3.8% (n = 290,000); AID 485317;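 active means mean replicate inhibition above about 79%, with every replicate also reaching it, limit read from the data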
Target sequence (P55789 whole entry, looked up): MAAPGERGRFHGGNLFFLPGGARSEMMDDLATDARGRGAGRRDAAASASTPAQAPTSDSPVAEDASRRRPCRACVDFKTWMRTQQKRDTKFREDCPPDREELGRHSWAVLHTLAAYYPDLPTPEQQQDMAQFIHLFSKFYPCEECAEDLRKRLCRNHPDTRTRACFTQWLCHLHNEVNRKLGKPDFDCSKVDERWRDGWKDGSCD
CHT allo act: allosteric activators of human choline transporter CHT; CHT-expressing cells, membrane potential dye, choline EC20; active compounds read high; LV-AA mutant CHT in HEK293 cells; B-score at 10 µM; actives 0.49% (n = 310,000);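 active means initial fluorescence not abnormally high and integrated response B-score, plate-corrected, over 3 SD above library mean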
CHT block: human CHT choline transport inhibition; CHT-expressing cells, membrane potential dye, choline response; active compounds read low; actives 0.86% (n = 310,000); B-score at 10 µM; Q9GZV3;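 active means B-score over 3 SD under the library average, and starting fluorescence ratio not unusually high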;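 further: choline stimulus applied at its EC90 after an EC20 pre-addition; B-score computed on integrated fluorescence ratio after choline addition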
CHT act confirm: confirmation of human choline transporter (CHT) activators; AID 504833; activation, % at 10 µM; CHT-expressing cells, membrane potential dye fluorescence (FDSS); % of choline EC20–EC90 response window; HEK293 expressing CHT LV-AA mutant; choline added at its EC20; shares compounds with CHT allo act; actives 91% (n = 2,500);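 active means primary screen active, with duplicate mean activation above negative control mean plus 3 SD, cut at about 11% in these data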
HEK293 MP dye: counter-screen for CHT activators: effect in parental HEK293 cells. membrane potential dye fluorescence (FDSS); measured after EC20 choline addition. AID 623908. actives 62% (n = 2,500). shares compounds with CHT allo act. ratio readout change at 10 µM, hits read low;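 active means duplicate-averaged ratio beyond 3 SD from buffer wells, up or down, though filed actives are nearly all decreases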
* hit, by the source's call; i = inactive; u = inconclusive; x = no result given. Only some compounds are listed: those with a hit (about 5% of all), similar ones and a draw of the others.

SMILES | AI-2 QS modul | PREPL inhibitor | ALR inh | CHT allo act | CHT block | CHT act confirm | HEK293 MP dye
O=C(Nc1scc(-c2ccccc2)c1C(=O)O)c1ccco1 | 31.4 | -2.0 | 8.2 | i | i | x | x
CCCCCCCCC1=NCCc2c1[nH]c1ccccc21 | 22.1 | 21.8 | -46.8 | i | i | 48.4* | i
COc1ccc(C(O)c2nccc3cc(OC)c(OC)cc23)cc1OC (stereo unspecified) | 14.6 | -2.3 | -44.9 | 9.21* | i | 59.0* | -74.3*
CCCN(CC(=O)Nc1ccccc1C)C(=O)c1ccc(C)c(S(=O)(=O)N2CCCCC2)c1 | 24.6 | -4.5 | -8.9 | i | i | 14.4* | i
CCOC(=O)c1ccc(NC(=O)N2CCOCC2)cc1 | 24.4 | 4.7 | -6.6 | i | i | x | x
Cc1cc(=O)n2c3ccccc3n(CC(O)CN3CCN(CCO)CC3)c2c1C#N (stereo unspecified) | -3.0 | -8.8 | 40.2 | i | i | 46.1* | -33.7*
Cc1cc(=O)n2c3ccccc3n(CC(O)CN3CCN(Cc4ccccc4)CC3)c2c1C#N (stereo unspecified) | -1.1 | -18.7 | -8.9 | 7.62* | i | 51.0* | -55*
FC(F)(F)c1cccc(N2Cc3ccccc3C2)c1 | 11.5 | 3.4 | -11.6 | i | i | x | x
C=CCn1c(SCCN2CCCCC2)nc2c1c(=O)[nH]c(=O)n2C | -2.9 | 17.3 | x | 10.1* | i | 63.5* | -62.8*
O=C(CCN1CCCCC1)N/N=C/c1ccc(Br)cc1 | 29.8 | -21.1 | -0.1 | i | i | x | x
Cn1c(=O)[nH]c(=O)c2c1nc(N1CCN(c3ccccc3)CC1)n2CCSc1ncccn1 | 15.8 | 11.8 | 28.9 | i | i | 36.7* | i
CCCCNC(=S)Nc1ccc(OC)nc1 | 13.3 | 1.4 | -12.3 | i | i | x | x
COc1ccc(OCC(O)CN2CCN(c3ccc(Cl)cc3)CC2)cc1 (stereo unspecified) | 13.6 | 14.0 | 1.0 | i | i | x | x
C=CCn1c(SCC(N)=O)nnc1-c1ccccc1O | 11.2 | -0.3 | 3.2 | i | i | x | x
c1ccc(N2CCN(c3ccc4nncn4n3)CC2)nc1 | 23.4 | 2.1 | 0.0 | 9.75* | i | 66.1* | -58*
CCc1ccccc1NC(=O)c1ccc([N+](=O)[O-])s1 | u | 0.5 | -14.0 | i | i | x | x
Cc1sc2nc3ccc(N4CCCC4)nn3c(=O)c2c1C | 21.6 | 7.0 | x | i | i | 38.1* | -37.6*
COc1ccc(OC)c2c(C)cc(N3CCN(C(=O)c4ccc(F)cc4)CC3)nc12 | 23.2 | 17.2 | x | 6.55* | i | 41.4* | -68.5*
COc1ccc(N/C=C(\C(C)=O)c2ccc(OC)c(OC)c2)cc1OC | -3.7 | 8.9 | 31.3 | i | i | x | x
NS(=O)(=O)c1cc(C(=O)OCC(=O)Nc2ccc3c(c2)OCO3)ccc1Cl | x | -2.9 | -22.5 | x | x | x | x
O=C(NNC(=O)c1cccc([N+](=O)[O-])c1)c1ccncc1 | 3.3 | -4.5 | 3.0 | i | i | x | x
C#Cc1ccc(CN2CCCC(C(=O)Nc3ccccc3Oc3cccnc3)C2)cc1 (stereo unspecified) | -6.1 | 21.6 | 6.8 | i | i | 16.6* | i
O=P(c1ccccc1)(c1ccccc1)C(c1ccccn1)P(=O)(c1ccccc1)c1ccccc1 | 6.0 | 1.6 | x | 8.49* | i | 33.9* | i
CSc1ccc(CN(C)C(=O)CNC(=O)c2ccc3c(c2)OCO3)cc1 | 3.6 | -1.3 | 1.4 | i | i | x | x
O=S(=O)(O)c1cccc(N=Nc2c(O)ccc3ccccc23)c1 | 1.3 | 1.7 | -25.4 | i | i | 33.0* | -39*
SMILES | AI-2 QS modul | PREPL inhibitor | ALR inh | CHT allo act | CHT block | CHT act confirm | HEK293 MP dye
Cc1cc2nc3n(c2cc1C)CC1CC(C(=O)NCc2cccc(C(F)(F)F)c2)N(C)C31 (stereo unspecified) | 18.6 | -12.1 | x | i | i | x | x
CC(C)c1nnc(NC(=O)C2CCCCC2)s1 | 13.5 | 1.7 | 0.5 | i | i | x | x
COc1ccc(CCNC(=O)Nc2ccccc2[N+](=O)[O-])cc1 | -18.0 | 12.5 | -0.4 | i | i | x | x
COc1ccc(C(=O)N/N=C/c2cc3ccccc3[nH]c2=O)cc1 | 16.5 | -0.4 | -0.9 | i | i | 29.4* | -31.7*
CCC(C)n1c(=N)c(C#N)cc2c(=O)n3ccccc3nc21 (stereo unspecified) | 12.9 | -3.3 | -3.6 | i | i | x | x
Cc1nc2ccc(NC(=O)c3ccc(=O)[nH]c3)cc2s1 | 3.5 | -4.5 | -1.8 | i | i | 33.3* | -39.3*
Cc1cc(C)n2ncc(C(=O)NCc3cccnc3)c2n1 | -3.9 | 2.9 | -6.1 | i | i | 41.5* | -37.8*
CC(NC(=O)Cn1c(NCCO)nc2ccccc21)C1CC2CCC1C2 (stereo unspecified) | -3.4 | -5.8 | -1.8 | i | i | 38.1* | i
O=C(Nc1ccccc1)Nc1ccc(Cl)nc1Cl | -3.1 | -8.3 | 11.7 | i | i | x | x
O=[N+]([O-])c1ccc(-c2csc3[n+]2CCS3)cc1 | 19.9 | -1.2 | 4.3 | 8.89* | i | 74.3* | -69.2*
O=C(O)CC(SCC(=O)Nc1ccccc1)C(=O)O (stereo unspecified) | 15.8 | 1.9 | -10.5 | i | i | x | x
Cc1ccsc1C(=O)C1CCCN(Cc2cccn2-c2ccc(Cl)cn2)C1 (stereo unspecified) | 30.2 | -11.1 | -9.3 | 16.1* | i | 49.3* | i
COc1cc(OC)cc(C(=O)Nc2ccc(C(=O)c3ccncc3)cc2)c1 | -1.2 | 4.6 | -1.4 | i | i | x | x
N/C(=N\OC(=O)c1ccncc1)c1cccc([N+](=O)[O-])c1 | 18.9 | 8.3 | -6.6 | 7.26* | i | 37.3* | -45.5*
COc1cc(Nc2c3c(nc4ccccc24)CCCC3)cc(OC)c1OC | 13.2 | 31.4 | 98.4* | i | i | 44.6* | -48.7*
O=C(COC(=O)c1ccc(O)cc1O)Nc1cc(-c2ccccc2)nn1-c1ccccc1 | 35.9 | 15.0 | -2.6 | i | i | x | x
O=C(Cn1c(-c2ccccc2)c[n+]2ccsc12)c1ccc(Br)cc1 | 19.1 | 18.5 | 30.9 | i | i | 41.8* | -33.9*
O=S(=O)(NCc1c(Cl)cccc1Oc1ccccc1)c1ccc(F)cc1 | 4.8 | -17.8 | -9.3 | i | i | 0.8 | i
